Assay outcomes as filed in PubChem.
A selection: hits, their analogues and other compounds. The true share with any hit is near 3.6%.
GDH-TPI counter-1 = GDH-TPI coupling enzyme inhibitors, primary screen, artefact control for M. tuberculosis FBA inhibitor project, biochemical, absorbance, full deck | GDH-TPI coupled enzyme counterscreen, NADH absorbance | inhibition, % at 4.8 µM | 360,000 tested, 1.2% active | AID 588335, 2011; in the data active = inhibition above about 30%;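 note: 0% = DMSO wells and 100% = wells lacking the enzyme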
DUSP3 inh = VHR1 phosphatase inhibitors, primary screen, biochemical, absorbance, uHTS; 290,000 tested, 0.52% active; recombinant VHR phosphatase, pNPP absorbance; inhibition, % at 13.3 µM; AID 1654, 2009; in the data active = inhibition above about 50%
Target sequence (P51452 whole entry, looked up): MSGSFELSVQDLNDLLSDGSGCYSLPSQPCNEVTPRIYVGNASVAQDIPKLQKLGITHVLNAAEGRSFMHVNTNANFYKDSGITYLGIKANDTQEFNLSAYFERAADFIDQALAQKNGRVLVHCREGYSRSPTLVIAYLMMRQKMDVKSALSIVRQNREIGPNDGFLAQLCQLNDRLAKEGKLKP
Mtb bLac sens = beta-lactam sensitization of Mtb H37Rv, H37Rv; M. tuberculosis H37Rv growth with meropenem, percent inhibition; AID 434955, 2010; inhibition, % at 25 µM; 330,000 tested, 0.27% active; call rule not given here;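 note: growth measured after seven days incubation then overnight dye step; 0% = bacteria only wells and 100% = bacteria with antibiotic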
Mtb hypoxia inh = PubChem AID 1159583. M. tuberculosis hypoxia-regulated fluorescent reporter, fluorescence. 300,000 tested, 0.1% active. fluorescence inhibition, % (no concentration beside the values); in the data active = fluorescence inhibition mostly above about 23%, no sharp cut-off; inactive = mostly below about 17%
FBA Mtb inh = Mtb FBA enzyme inhibitors, primary screen, biochemical, fluorescence, strain H37Rv; Fructose-bisphosphate aldolase (Mycobacterium tuberculosis (strain ATCC 25618 / H37Rv)), …; purified M. tuberculosis FBA, fluorescence read-out; inhibition, % at 1 µM; 360,000 tested, 2.3% active;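 note: 0% = vehicle and 100% = reference inhibitor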
Mtb FBA confirm = M. tuberculosis aldolase blockers, biochemical, fluorescence, strain H37Rv, confirmation | shares compounds with FBA Mtb inh | purified M. tuberculosis FBA, fluorescence read-out | inhibition, % at 1 µM | 5,600 tested, 78% active | AID 651616, 2012;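 note: 0% = vehicle wells and 100% = reference inhibitor wells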
GDH-TPI counter-2 = GDH-TPI coupling enzyme inhibitors, artefact control for M. tuberculosis FBA inhibitor project, biochemical, fluorescence, high throughput; inhibition, % at 1 µM; 5,600 tested, 81% active; shares compounds with FBA Mtb inh; GDH-TPI coupled enzyme counterscreen; in the data active = inhibition above about 10%
Numbers without * were called inactive; ? = inconclusive; . = no result given; + = active, no number. Cut-off read from the data, not from the text of the source, unless noted: active = inhibition above about 27%; inactive = the rest.

SMILES | GDH-TPI counter-1 | DUSP3 inh | Mtb bLac sens | Mtb hypoxia inh | FBA Mtb inh | Mtb FBA confirm | GDH-TPI counter-2
COc1ccc(OCCSCc2nnc(NC(=O)Nc3ccc(Cl)cc3)s2)cc1 | -1.4 | -9.9 | 1.8 | 14.0 | 29.1* | 10.0 | -5.1
CCN(Cc1ccccc1)c1ccc(C=NNC(=S)NC(C)C)cc1 | . | . | . | 13.1 | . | . | .
CCc1cc(=O)oc2cc(OCC(=O)N3CCC[C@H]3C(=O)O)ccc12 | 14.7 | 20.6 | -4.4 | . | 35.4* | + | +
COP(=O)(OC)c1nc(-c2ccccc2)oc1N1CCOCC1 | -3.3 | -4.4 | -5.5 | 3.8 | 88.8* | 82.9* | 55.5*
Brc1c(CSc2nc3ccccc3s2)nc2ncccn12 | -2.9 | 34.1 | 2.2 | -17.6 | 28.4* | 107.9* | 81.7*
O=C(c1ccco1)c1cc2c(ccc3ccccc32)oc1=O | 13.6 | 18.8 | 86.5 | 1.6 | 4.0 | . | .
Fc1ccc(-c2nc(-c3cccs3)no2)cc1 | 9.0 | 21.3 | -1.5 | -5.2 | -1.3 | . | .
Cc1c(C(=O)N2CC3(CC(c4cccc(NC(=O)CC(c5ccccc5)c5ccccc5)c4)=NO3)CC2C(N)=O)cc([N+](=O)[O-])cc1[N+](=O)[O-] (stereo not given) | . | . | . | -2.8 | . | . | .
CCOC(=O)c1c(-c2ccc(F)cc2)cn2ccccc12 | 23.4 | 23.7 | 1.0 | . | 98.7* | 139.1* | 100.4*
O=C(N/N=C/c1ccc(N2CCOCC2)cc1)C1COc2ccccc2O1 (stereo not given) | 14.7 | 2.0 | -2.7 | . | 38.2* | 43.6* | 41.5*
COc1cc(C=NNC(=O)COc2ccccc2C)ccc1OC(=O)c1cccs1 | . | . | . | 10.2 | . | . | .
O=C(Nc1cccc(C(=O)O)c1)C(=Cc1ccccc1)NC(=O)c1ccccc1 | . | . | . | 12.6 | . | . | .
CCCc1cc(=O)oc2cc(C)cc(OCC(=O)NCCN3CCOCC3)c12 | 1.7 | 0.4 | 3.9 | 8.0 | 66.5* | -0.5 | -3.9
CNc1ccccc1C(=O)OC(C)C(=O)Nc1ccc(S(=O)(=O)N2CCCC2)cc1 (stereo not given) | -1.3 | -0.2 | 2.7 | 6.5 | 38.8* | -2.1 | -4.2
CC(=O)C1=C(O)C(=O)N(CCCO)C1c1ccccc1 (stereo not given) | 20.0 | 10.4 | 5.0 | 3.4 | 0.6 | . | .
O=S(=O)(O)c1cc(O)c2cc(Nc3ccccc3)ccc2c1 | 17.0 | . | . | 9.9 | 47.7* | 90.9* | 97.6*
COc1ccc(C=NNC(=O)c2ccc(Cl)cc2)cc1Cn1cc(Cl)cn1 | . | . | . | -0.9 | . | . | .
CON=CC(C(C)=O)C(=O)Nc1ccc(Cl)cc1Cl (stereo not given) | . | . | . | 8.4 | . | . | .
O=C(CSc1ccc2nc(-c3ccccc3)cn2n1)NCC1CCCO1 (stereo not given) | 18.2 | 1.6 | -1.5 | 0.6 | 111.0* | + | +
O=C(NCc1ccco1)c1c(F)c(F)c(F)c(C(=O)NCc2ccco2)c1F | 2.2 | 16.4 | 0.3 | 11.9 | 0.9 | . | .
O=[N+]([O-])c1cccc(C=Nn2c(C3CCCCC3)n[nH]c2=S)c1 | . | . | . | 4.9 | . | . | .
CCOc1ccc(C(=O)NN=Cc2ccc(-c3ccc(S(=O)(=O)Nc4ncccn4)cc3)o2)cc1 | . | . | . | 15.7 | . | . | .
COc1ccc(-c2nc3c(n2O)CCCC3=NO)cc1 | . | . | . | 1.7 | . | . | .
CCc1c(C)nc2ncnn2c1N1CCCC(C(=O)Nc2cc(F)ccc2C)C1 (stereo not given) | 15.7 | 21.8 | -3.5 | . | 28.4* | 8.2 | -0.3
CCOc1cc(S(=O)(=O)NCc2ccccc2)c(OCC)cc1-n1cnnn1 | -7.0 | . | -5.3 | -11.0 | 49.0* | 131.7* | 110.8*
c1ccc2c(CC3CNCCN3CC3CCCCC3)cccc2c1 (stereo not given) | . | . | . | -1.4 | . | . | .
CCN1CCN(c2nc3c(C)cccn3c(=O)c2/C=C(\C#N)C(=O)NCCOC)CC1 | 15.6 | 22.2 | -10.1 | 4.5 | 97.3* | 62.7* | 44.8*
COCCCNC(=O)C[C@H]1C[C@H](C(=O)N2CCCCC2)[C@@]2(C)c3[nH]c4cc(-c5ccco5)ccc4c3CCN2C1=O | -1.4 | . | . | -5.1 | 27.3* | 68.2* | 51.7*
